Records with an inconclusive call do not appear. The source made the active and inactive calls. Unless noted, the call rests on the fitted dose curve.
Assays:
[1] = qHTS assay to identify small molecule antagonists of the vitamin D receptor (VDR) signaling pathway - cell viability counter screen (AID 743225; active means well fitted curve in the direction sought with a large enough effect in the repeat runs; an effect the other way counts as inactive or inconclusive; further: on the % scale 0 is the no-effect control and ±100 the full control effect; nearly all actives have a fitted effect of over 50% in size)
Summary of the method: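 Viability counter screen run in the same wells as the beta-lactamase reporter assay: HEK 293T VDR-UAS-bla cells, 16 h compound exposure at 37C with 3 nM (final) 1-alpha,25-dihydroxyvitamin D3. CellTiter-Glo luminescence, 30 min, room temperature.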

[2] = qHTS assay to identify small molecule agonists of the NFkB signaling pathway - cell viability counter screen (AID 1159515); further: nearly all actives have a fitted effect of over 55% in size; further: potency means the concentration at half of the fitted maximal effect; on activity, negative = cytotoxic: series mostly up to about 61 µM; on the % scale 0 is the no-effect control and ±100 the full control effect
Summary of the method: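 Luminescence from CellTiter-Glo (30 min, room temperature) gives viability, measured in the same wells as the beta-lactamase reporter read. Cells were NFkB-bla ME-180, 2,000 per well, treated 5 hr with compounds.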

[3] = qHTS assay to identify small molecule agonists of the endoplasmic reticulum stress response signaling pathway (AID 1159516; active means well fitted activation curve with a large enough effect in the signal ratio in the repeat runs, not every such curve was filed as active; the % refers to the signal ratio; further: on the % scale 0 is the no-effect control and ±100 the full control effect)
Summary of the method: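 Read-out is beta-lactamase cleavage of a FRET substrate (405 nm excitation; 460 and 530 nm emissions) in ESRE-bla HeLa cells after a 5 hr compound exposure at 37 C. Substrate incubation ran 2 hr at room temperature.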

[4] = qHTS assay to identify small molecule agonists of the endoplasmic reticulum stress response signaling pathway - cell viability counter screen (AID 1159517); further: nearly all actives have a fitted effect of over 50% in size; further: potency means the concentration at half of the fitted maximal effect;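 on activity change, negative = cytotoxicity: HeLa cells carrying an ER stress response element beta-lactamase reporter; series mostly up to about 61 µM; on the % scale 0 is the no-effect control and ±100 the full control effect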
Summary of the method: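 CellTiter-Glo was added to wells already read for beta-lactamase FRET, and luminescence was recorded 30 min later. Cells: ESRE-bla HeLa, 1,500 per well, compound exposure 5 hr at 37 C.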

[5] = qHTS assay to identify small molecule antagonists of the retinoid-related orphan receptor gamma (ROR-gamma) signaling pathway - cell viability counter screen (AID 1159520; active means well fitted curve in the direction sought with a large enough effect in the repeat runs; an effect the other way counts as inactive or inconclusive; further: nearly all actives have a fitted effect of over 50% in size; further: potency means the concentration at half of the fitted maximal effect)
Summary of the method: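 Tet-on ROR gamma CHO cells (1,000/well) were plated 4 hr, given compounds in DMSO for 2 hr at 37 C, then induced with 1 uM final doxycycline for 16 hr. Viability was read as ATP by CellTiter-Glo luminescence after 30 min.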

[6] = target: Nuclear receptor ROR-gamma (Homo sapiens) (UniProt P51449); assay: qHTS assay to identify small molecule antagonists of the retinoid-related orphan receptor gamma (ROR-gamma) signaling pathway (AID 1159521; active means well fitted curve in the direction sought with a large enough effect in the repeat runs; an effect the other way counts as inactive or inconclusive; further: nearly all actives have a fitted effect of over 50% in size; further: potency means the concentration at half of the fitted maximal effect)
Summary of the method: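 Luminescence readout (ONE-Glo, 30 min RT) after 16 h doxycycline induction; loss of signal scored as antagonism. CHO cells with TET-inducible RORγ and RORE-LUC reporter; compounds added 2 h before 1 uM final doxycycline.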

[7] = qHTS assay to identify small molecule agonists of the AP-1 signaling pathway - cell viability counter screen (AID 1159525); further: nearly all actives have a fitted effect of over 55% in size
Summary of the method: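 ME-180 AP-1-bla, 2500 cells/well, Opti-MEM + 0.5% dialyzed FBS; overnight 37 °C; cpd 15-pt titration, 5 h 37 °C; CellTiter-Glo 30 min RT; luminescence read; normalised to TOAB and DMSO controls.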

[8] = target: Retinoic acid receptor RXR-alpha (Homo sapiens) (UniProt P19793); assay: qHTS assay to identify small molecule agonists of the RXR signaling pathway (AID 1159527); further: on the % scale 0 is the no-effect control and ±100 the full control effect; nearly all actives have a fitted effect of over 35% in size
Summary of the method: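 Agonist mode; 9-cis retinoic acid positive control. HEK 293T UAS-bla reporter cells, 2% charcoal-stripped FBS, 16 hr compound exposure at 37 C/5% CO2. LiveBLAzer B/G FRET substrate 2 hr RT; ex 405, em 460/530 nm.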

[9] = qHTS assay to identify small molecule agonists of the RXR signaling pathway - cell viability counter screen (AID 1159529; active means well fitted curve in the direction sought with a large enough effect in the repeat runs; an effect the other way counts as inactive or inconclusive; further: nearly all actives have a fitted effect of over 50% in size; further: potency means the concentration at half of the fitted maximal effect)
Summary of the method: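 Luminescence from CellTiter-Glo (30 min, RT) measured viability in the same wells as the beta-lactamase reporter readout. Cells: GeneBLAzer RXR-alpha HEK 293T, 2% charcoal-stripped FBS. Compound exposure 16 hr, 37 C.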

[10] = qHTS assay to identify small molecule agonists of the AP-1 signaling pathway (AID 1159526); further: on the % scale 0 is the no-effect control and ±100 the full control effect

Chain of Retinoic acid receptor RXR-alpha (Homo sapiens) (P19793 whole entry, looked up): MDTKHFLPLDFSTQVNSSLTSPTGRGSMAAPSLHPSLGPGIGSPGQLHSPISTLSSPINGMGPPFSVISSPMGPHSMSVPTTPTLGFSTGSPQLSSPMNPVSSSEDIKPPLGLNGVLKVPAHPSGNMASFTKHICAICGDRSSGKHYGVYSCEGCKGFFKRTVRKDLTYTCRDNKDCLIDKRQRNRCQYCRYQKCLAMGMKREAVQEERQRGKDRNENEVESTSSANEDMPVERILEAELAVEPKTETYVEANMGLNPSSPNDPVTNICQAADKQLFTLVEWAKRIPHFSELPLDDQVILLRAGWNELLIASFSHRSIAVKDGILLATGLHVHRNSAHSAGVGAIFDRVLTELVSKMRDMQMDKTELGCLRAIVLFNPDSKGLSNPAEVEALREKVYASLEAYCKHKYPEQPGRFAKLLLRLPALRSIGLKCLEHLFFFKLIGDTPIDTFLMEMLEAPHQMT

CN1CCC(N(Cc2cccs2)c2ccccc2)CC1
inactive: Potency [1] | Potency [2] | Potency [3] | Potency [4] | Potency [5] | Potency [6] | Potency [7]

CCC(C)(C)CC
inactive: Potency [1] | Potency [2] | Potency [3] | Potency [4] | Potency [5] | Potency [6] | Potency [8] | Potency [9]

CCCCCCCCCCCCN1CCCCCC1=O
inactive: Potency [3] | Potency [4] | Potency [5] | Potency [6]
active: Potency [2] 54.9 µM

C=CC(=O)OCCOCCOC(=O)C=C
inactive: Potency [2] | Potency [3] | Potency [4]
active: Potency [5] 13.7 µM

O=C1OC(=O)C2C3C=CC(C3)C12 (stereo not drawn)
inactive: Potency [1] | Potency [2] | Potency [3] | Potency [4] | Potency [5] | Potency [6] | Potency [10] | Potency [8]

C[Si](C)(CCCN)O[Si](C)(C)CCCN
inactive: Potency [1] | Potency [2] | Potency [3] | Potency [4] | Potency [5] | Potency [6] | Potency [10] | Potency [8] | Potency [9]

CCCCC/C=C\C/C=C\CCCCCCCC(=O)NC(C)c1ccccc1 (stereo not drawn)
inactive: Potency [2] | Potency [3] | Potency [4] | Potency [5] | Potency [6] | Potency [10] | Potency [9]

C1CCCNCCC1
inactive: Potency [1] | Potency [2] | Potency [3] | Potency [4] | Potency [5] | Potency [6] | Potency [10] | Potency [8] | Potency [9]

O=C(O)C1(C(=O)O)CCC1.[NH2-].[NH2-].[Pt+2]
inactive: Potency [1] | Potency [2] | Potency [3] | Potency [4] | Potency [5] | Potency [6] | Potency [10] | Potency [8] | Potency [9]

C[C@@H]1C[C@H]2O[C@@]3(O[C@@H]2C(C)(C)O)[C@H](O)[C@@]2(C)[C@@H]4CC[C@H]5C(C)(C)[C@@H](O[C@@H]6OC[C@@H](O)[C@H](O)[C@H]6O)CC[C@@]56C[C@@]46CC[C@]2(C)[C@@H]13
inactive: Potency [1] | Potency [2] | Potency [3] | Potency [4] | Potency [5] | Potency [6] | Potency [7]

CCC(Cl)CCC(Cl)C(Cl)CC(Cl)C(Cl)C(Cl)CCl (stereo not drawn)
inactive: Potency [1] | Potency [2] | Potency [3] | Potency [4] | Potency [5] | Potency [6] | Potency [8] | Potency [9]

Cc1ccccc1S(=O)(=O)O
inactive: Potency [1] | Potency [2] | Potency [3] | Potency [4] | Potency [5] | Potency [6] | Potency [10] | Potency [8] | Potency [9]

COc1ccc(C(=O)Nc2nc3ccccc3c(NCc3ccccc3)c2C#N)cc1
inactive: Potency [1] | Potency [2] | Potency [3] | Potency [4] | Potency [5] | Potency [6] | Potency [7]

CCCCCCOC(=O)NC(=N)c1ccc(NCc2nc3cc(C(=O)N(CCC(=O)OCC)c4ccccn4)ccc3n2C)cc1
active: Potency [2] 19 µM | Potency [4] 21.3 µM | Potency [6] 11.9 µM
inactive: Potency [3] | Potency [5]

Nc1ccc(S(=O)(=O)Nc2ccccc2)cc1
inactive: Potency [1] | Potency [2] | Potency [3] | Potency [4] | Potency [5] | Potency [6] | Potency [10] | Potency [8]

O[C@@H](COc1cccc2ncccc12)CN1CCN(C2c3ccccc3[C@@H]3[C@H](c4ccccc42)C3(F)F)CC1 (stereo partly drawn)
inactive: Potency [2] | Potency [3] | Potency [4] | Potency [5] | Potency [6] | Potency [10]

C#C[C@]1(O)CC[C@H]2[C@@H]3CCc4cc(OC5CCCC5)ccc4[C@H]3CC[C@@]21C
active: Potency [2] 21.3 µM | Potency [5] 29.8 µM | Potency [6] 10.6 µM
inactive: Potency [3] | Potency [4]

CN(Cc1ccc(C(C)(C)C)cc1)Cc1cccc2ccccc12
inactive: Potency [3] | Potency [4] | Potency [5] | Potency [6]
active: Potency [2] 21.3 µM | Potency [9] 10.7 µM

c1ccc(CNCCNCc2ccccc2)cc1
inactive: Potency [1] | Potency [2] | Potency [3] | Potency [4] | Potency [5] | Potency [6] | Potency [10] | Potency [9]

O=C1CCCCCCCCCCCC(=O)OCCO1
inactive: Potency [2] | Potency [3] | Potency [4] | Potency [5] | Potency [6] | Potency [7]

CCCOC(C(=O)OC1CCN(C)CC1)(c1ccccc1)c1ccccc1
inactive: Potency [1] | Potency [2] | Potency [3] | Potency [4] | Potency [5] | Potency [7]
active: Potency [6] 13.3 µM

CCCCCCCC#N
inactive: Potency [1] | Potency [2] | Potency [3] | Potency [4] | Potency [5] | Potency [6] | Potency [7]

CCCCC
inactive: Potency [2] | Potency [3] | Potency [4] | Potency [5] | Potency [6] | Potency [10] | Potency [8]

CC(C)Nc1ccc(NC(C)C)c2c1C(=O)c1ccccc1C2=O
active: Potency [5] 28.4 µM | Potency [6] 25.3 µM
inactive: Potency [1] | Potency [2] | Potency [3] | Potency [4] | Potency [7]

C=C1C(=C/C=C2\CCC[C@]3(C)[C@@H]([C@H](C)/C=C/[C@@H](O)C4CC4)CC[C@@H]23)C[C@@H](O)C[C@@H]1O
inactive: Potency [2] | Potency [3] | Potency [4] | Potency [5]
active: Potency [6] 13.3 µM | Potency [9] 23.9 µM

Cc1oc2c(NC(=O)c3c(Cl)cccc3Cl)cccc2c1C(C)(C)O
active: Potency [6] 27.3 µM
inactive: Potency [2] | Potency [3] | Potency [4] | Potency [5] | Potency [10]

O=C(CS)Nc1ccccc1
inactive: Potency [1] | Potency [2] | Potency [3] | Potency [4] | Potency [5] | Potency [6] | Potency [10] | Potency [9]

NC(N)=NCCC[C@H](N)C(=O)O
inactive: viability change, negative = cytotoxic [1] -1.77% [at 6.95 µM] | activity, negative = cytotoxic [2] 7.11% [at 6.95 µM] | activation [3] 0.874% [at 6.95 µM] | activity change, negative = cytotoxicity [4] -7.79% [at 6.95 µM] | activity, negative = cytotoxicity [5] 0.0529% [at 8.39 µM] | activity change, negative = inhibition [6] -5.21% [at 8.39 µM] | activation [10] 2.4% [at 6.97 µM] | activation [8] 7.8% [at 6.98 µM] | activity change, negative = cytotoxicity [9] 6.89% [at 6.97 µM]

Reference: PubChem BioAssay (Tox21)
